Drawing on PubChem BioAssay, this text covers inhibition for 40 compounds.

Activity calls are given as the source filed them. No rule for the calls is given here.

For orientation: inhibition means the change of the read-out against control, counted positive when it falls.

Chain of Pantothenate synthetase (Mycobacterium tuberculosis (strain ATCC 25618 / H37Rv)) (P9WIL5 whole entry, looked up): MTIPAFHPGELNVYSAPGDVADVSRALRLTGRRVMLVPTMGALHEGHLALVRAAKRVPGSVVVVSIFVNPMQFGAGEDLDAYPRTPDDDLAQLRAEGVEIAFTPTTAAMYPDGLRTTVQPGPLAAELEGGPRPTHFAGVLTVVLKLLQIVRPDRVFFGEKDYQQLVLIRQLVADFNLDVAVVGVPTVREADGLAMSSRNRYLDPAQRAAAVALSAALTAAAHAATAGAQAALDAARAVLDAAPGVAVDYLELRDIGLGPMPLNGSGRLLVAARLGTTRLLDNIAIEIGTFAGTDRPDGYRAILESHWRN

The test addresses Pantothenate synthetase (Mycobacterium tuberculosis (strain ATCC 25618 / H37Rv)) (UniProt P9WIL5). The test is described as follows: Recombinant Mtb pantothenate synthetase (PanC) inhibitors, coupled enzyme, confirmatory (AID 375).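 Also: 0% = full reaction with vehicle and 100% = no enzyme background.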 As to conditions: coupled enzyme assay; at 10 µM, stronger effect = higher value.
Turning to `C=CCOc1nc(N2CCCC2)nc(N2CCCC2)n1`, the inhibition is 5% (inactive).

Turning to `CC1=C(C(=O)N2CCCCC2)C2(CCC(C)CC2)OC1=O` (stereo not given), the inhibition was 12% (inactive). As for `O=C(Nc1ccc2c(c1)C(=O)N(C1CCCCC1)C2=O)C1CCCO1` (stereo not given), the inhibition was 6% (inactive). The same measure for `COC(=O)c1c(N)nc(C)n1-c1ccc(OC)cc1`: 0% (inactive); for `O=C(NCc1ccco1)C1CCN(S(=O)(=O)N2CCC3(CC2)OCCO3)CC1`: 0% (inactive).

Turning to `COc1ccccc1Nc1ncnc2c1cnn2-c1cccc(C)c1`, the inhibition is 0% (inactive). `COc1ccc(/C=N/n2cnnc2SCc2ccc(OC)cc2)cc1`: the inhibition was 0% (inactive). Consider `Cc1c(C(=O)NCc2ccccc2)oc2c1C(=O)CCC2`, for which the inhibition was 0% (inactive).

Regarding `Cc1c(C2Nc3ccccc3NC3=C2C(=O)CC(C)(C)C3)cnn1C` (stereo not given), the inhibition was 2% (inactive). The result for `O=C(CSc1nnnn1-c1ccccc1)Nc1nsc(-c2ccc(Cl)cc2)n1` reads 0% (inactive); that for `COc1ccc(OC)c(CNC(=O)COc2cc(=O)n(C)c3ccccc23)c1`, 0% (inactive); that for `CCCCn1cnc2c(cnn2-c2ccc(Cl)cc2)c1=O`, 6% (inactive). The result for `CC(=O)Nc1nnc(S(N)(=O)=O)s1` reads 0% (inactive); that for `COCCCNC(=O)c1c(N)n(-c2cccc(S(N)(=O)=O)c2)c2nc3ccccc3nc12`, 2% (inactive). The same measure for `CC(=O)Nc1cccc(OCC(O)Cn2cnc3ccccc32)c1` (stereo not given): 0% (inactive); for `CCn1cc(C(=O)O)c(=O)c2ccc(C)nc21`: 0% (inactive); for `CCN1CCN(C(c2cccs2)C(C)NC(=O)c2ccccc2)CC1` (stereo not given): 12% (inactive). For the compound `COCc1cc(C)c2c(N)c(C#N)sc2n1`, the inhibition is 1% (inactive). As for `O=c1c2ccccc2nnn1CSc1nnc2sc3ccccc3n12`, the inhibition was 0% (inactive).

As for `COc1ccccc1-c1nc2n(n1)C(c1ccc(Cl)cc1)C(C(N)=O)=C(C)N2` (stereo not given), the inhibition was 0% (inactive).

`CC(C)(C)c1cc(CCC(=O)N2CCNCC2)c(C(C)(C)C)cc1O`: the inhibition is 0% (inactive).

As to `CC(C)CCNC(=O)C1CCN(C(=O)N(C)C)CC1`, the inhibition was 0% (inactive).

As to `CCN(CC)CCCNC(=O)c1cn(C)c2ccc(S(=O)(=O)N(C)C)cc2c1=O`, the inhibition was 10% (inactive). The result for `NC1=NC(c2ccc(Br)cc2)n2c(nc3ccccc32)N1` (stereo not given) reads 0% (inactive). The same measure for `COCCNC(=O)C(c1ccc(C)o1)N(C(=O)c1snc(C(N)=O)c1N)c1ccc(C)cc1` (stereo not given): 4% (inactive); for `O=C(O)[C@@H]1CCCN1c1ncnc2sc3c(c12)CCC3`: 6% (inactive); for `CCOc1ccccc1OCC(=O)Nc1nnc(COC)s1`: 4% (inactive). `CCOc1cc2[nH]c(=O)n(CCC(=O)NCCc3ccc(OC)c(OC)c3)c(=O)c2cc1OCC`: the inhibition is 1% (inactive). Regarding `O=C(Cn1ccc2ccccc2c1=O)NCCC(=O)NC1CCN(Cc2ccccc2)CC1`, the inhibition is 0% (inactive). The same measure for `CC1CCN(S(=O)(=O)c2ccc(NC(=O)CSc3nnnn3C)cc2)CC1`: 2% (inactive).

In the case of `Cc1ccc(NC(=O)C2CCCN2C(=O)Oc2ccccc2)cc1` (stereo not given), the inhibition was 1% (inactive). As to `O=C1N[C@@H](Cc2cnc[nH]2)C(=O)N2CCC[C@@H]12`, the inhibition is 0% (inactive).

For `COc1ccc(N2C(=O)C3C4C=CC(C4)C3C2=O)nn1` (stereo not given), the inhibition is 8% (inactive). The same measure for `Nc1nnc(SCC(=O)N2CCc3ccccc32)n1-c1ccccc1`: 1% (inactive). The same measure for `Cc1cc(C)n(C(=O)CCCCCC(=O)n2nc(C)cc2C)n1`: 6% (inactive); for `CCN1C(=O)/C(=C/N(C)c2ccccc2)OC1=S`: 4% (inactive). The result for `Cc1ccc(C(=O)Nc2nc3c(s2)CCCC3)o1` reads 2% (inactive); that for `COc1cccc2sc(NC(=O)c3ccc(S(=O)(=O)N4CCOCC4)cc3)nc12`, 1% (inactive).

Regarding `C=CCSc1nnc(Cc2c(C)[nH]c3ccccc23)o1`, the inhibition was 0% (inactive). Take `O=C(COC(=O)c1cc(S(=O)(=O)N2CCOCC2)cs1)c1ccccc1`: the inhibition was 0% (inactive).
